The text below walks through data of PubChem BioAssay (NCI).

Compounds without any hit were thinned out: in the full panel of roughly 83,000, 20% have a hit.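 Values shown are percent growth following 48 h exposure of cells in 96-well plates to a single concentration of compound; below 10 was considered active.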 Unmarked numbers belong to inactive results. The source made the active and inactive calls.

This assay has as its system ACHN renal. Kind of assay: NCI-60 one-dose screen, 48 h (100 = growth as untreated, 0 = no growth, -100 = all killed). Conditions: 10 µM unless noted. Here is the method:
Growth inhibition of the ACHN human tumor cell line is measured as a screen for anti-cancer activity. Cells are grown in 96 well plates and exposed to the test compound for 48 hours. Compounds are tested at a single concentration, which is 10^-5 M for most compounds. The reported endpoint is percent growth (GI% or GIPRCNT), where numbers from 0 - 100% represent growth inhibition, and numbers from -100% - 0 represent cell death. For example, a value of 40 represents 60% growth inhibition. A value of 0 means no net growth occurred over the course of the experiment. A value of -40 indicates 40% of cells at the beginning of the experiment died by the end of the experiment. A value of -100 means all cells are dead at the end of the experiment.
NCI-60 Human Tumor Cell Lines Screen was performed using the standard one-dose NCI protocol, which is described in more detail at https://dtp.cancer.gov/discovery_development/nci-60/default.htm.
Compounds with GIPRCNT values below 10 were considered active. Activity score was based on GIPRCNT using the following formula: […]
Score is 0 for GIPRCNT values of 100 or above, 50 for GIPRCNT values of 0, and 100 for GIPRCNT values of -100.
As to `COC(=O)C1NC(=S)N(c2ccc(Cl)cc2)C1/C=C/c1ccccc1` (stereo not given), the growth was 96.3%. For `Cc1cc(Nc2cccc(C(F)(F)F)c2)n2c(nc3ccccc32)c1C#N`, the growth was 46.9%.

As for `Nc1c(C(=O)Nc2ccc(Cl)cc2)cc(-c2nc3ccccc3s2)c(=O)n1NS(=O)(=O)c1ccc(Cl)cc1`, the growth was 103%. Under `CC(=O)N1N=C(c2cccc(Nc3ccncc3)c2)CC1c1ccc2c(c1)OCO2` (stereo not given) stands 101%.

Regarding `COc1cnccc1-c1nc2ccc3[nH]ncc3c2c2c1CCCC2`, the growth was 37.6%.

As to `CCN1C(=O)/C(=c2\sc3n(c2=O)NC2C(N=3)N(CC)C(=O)N2CC)c2ccccc21` (stereo not given), the growth is 49.3%.

`Cc1cc(C)c(C=O)c(C)c1`: the growth was 108%. With `Cc1ccc(C2CC(c3cccc(Nc4ccncc4)c3)=NN2c2cc(Cl)cc(Cl)c2)cc1` (stereo not given), the growth was -61.9% (active). With `N/C(=N\N=C\c1cc2ccccc2s1)N/N=C/c1cc2ccccc2s1`, the growth was 107%.

Consider `O=S(=O)(NCCCNc1nccc(-c2c(-c3cccc(O)c3)nc3occn23)n1)c1ccc(Br)cc1`, for which the growth was 84.9%. Then `CC(N)C(=O)NNc1n[nH]c(=S)n1N` (stereo not given), with 108%. As for `CN(C)C(=O)OCc1nc2c(N3CCOCC3)nc(-c3ccccc3)nc2n1C`, the growth was -99.8% (active). Under `CCOC(=O)N1CCc2c(sc3nc4nc[nH]n4c(=O)c23)C1` stands 103%. Then `CNC(=O)NCC1OC(n2cnc3c(NC(=O)Nc4ccccc4)ncnc32)C(O[Si](C)(C)C(C)(C)C)C1O[Si](C)(C)C(C)(C)C` (stereo not given), with 20.5%; and `COc1cc(/C=C/C(=O)c2ccc(Nc3ncnc4ccccc34)cc2)cc(OC)c1`, with 76.8%. Then `N#CSCC1CC(O)(c2ccccc2)C(c2ccccc2)C(c2ccc(F)cc2)O1` (stereo not given), with 25.2%; and `CC(C)C1C2=C(NCCN1C(=O)Cc1ccccc1)C(C)(C)N(Cc1ccccc1)C2=O` (stereo not given), with 101%; and `O=C1OC(=O)C2C1CC=CC2c1ccccc1` (stereo not given), with 104%.

Turning to `COc1cccc(/C=C2\COc3ccc(-c4ccccc4)cc3C2=O)c1`, the growth is 46.8%. In the case of `CCCCc1ccc(Nc2nnc(SCC(=O)NC(=O)NCC)s2)cc1`, the growth is 101%. Under `O=C(c1ccccc1)N1N=C(c2ccc(-n3ccc(C(F)(F)F)n3)cc2)CC1c1ccc[nH]1` (stereo not given) stands 90.6%.

For the compound `COc1ccc(Cn2nc(-c3cc(OC)c(OC)c(OC)c3)c3c2CCc2cnoc2-3)cc1OC`, the growth is 74.9%. Then `C#CC(=O)Nc1cccc2c1cc(C)n2-c1nc2c(c(NCc3ccccc3)n1)CCCC2`, with -73.6% (active); and `CCOc1cc(CNc2ccc(N3CCOCC3)c(C(=O)O)c2)ccc1OC`, with 108%. As for `Clc1ccc(N2N=C(c3cccc(Nc4ccncc4)c3)CC2c2ccc3c(c2)OCO3)cc1` (stereo not given), the growth is 41.6%. As for `Cc1ccc2nc3c(cc2c1)CSc1nnc(-c2ccc[nH]c2=S)n1N3`, the growth is 97.4%. Regarding `COc1cc2nc(Cc3ccc(C)cc3)[nH]c(=O)c2cc1OC`, the growth was 110%. Then `CC(=O)c1c(-c2ccc(OC(F)(F)F)cc2)nc2ccccn12`, with 95.7%. Then `S=c1[nH]cccc1-c1nnc2n1Nc1nc3ccc(Cl)cc3cc1CS2`, with 101%; and `C=C1C(=O)O[C@H]2[C@H]1CC/C(COC(=O)CCCc1c[nH]c3ccccc13)=C\CC[C@@]1(C)O[C@@H]21`, with 59.5%. As for `O=C(Nc1ccc2ncnc(Nc3ccc(Oc4cccc(F)c4)c(Cl)c3)c2c1)c1ccc(CNCCO)cc1`, the growth is 28.8%. Consider `C1=C2CNCC3=Cc4ccc5ccccc5c4OC23Oc2c1ccc1ccccc21`, for which the growth was 37.2%.

As for `COC(=O)N[C@H]1CCc2cc(OC)c(OC)c(OC)c2-c2ccc(SC)c(=O)cc21`, the growth was 24.9%. As to `O=CNc1cc(Cl)cc(Cl)c1`, the growth is 101%. Consider `Clc1cc(Cl)cc(N2N=C(c3cccc(Nc4ccncc4)c3)CC2c2ccc3c(c2)OCO3)c1` (stereo not given), for which the growth is -27.5% (active). Under `Cc1cc2cc3cc(C)c(N)cc3[n+](C)c2cc1N` stands 28.5%.

As to `NC(=S)N/N=C(/c1ccccc1)c1ccccc1N`, the growth is 90.6%. As for `C[C@H]1[C@H](C)CC[C@]2(CO)CC[C@]3(C)C(=CC[C@@H]4[C@@]5(C)Cc6c([nH]c7ccccc67)C(C)(C)[C@@H]5CC[C@]43C)[C@H]12`, the growth was 60.8%.

`C(=N\Nc1ncc(-c2cc3cc4c(cc3o2)OCO4)s1)/c1c[nH]c2ccccc12`: the growth is -31.4% (active). With `COc1cc(NCC(C)(O)CN(CC(C)C)CC(C)C)c2nc(C)ccc2c1` (stereo not given), the growth is 79%.
